Data as given in PubChem BioAssay AID581 (PCMD, 2007).
Hit rate of the full screen: of about 62,000 compounds, about 95 (0.2%) were called active.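 Rule for the calls: active = inhibition above 20% in each of the two mixture wells holding the compound; inactive = inhibition of 20% or less in either well.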 Only a selection was taken, and actives are over-represented in it overall.

target: Cathepsin G (Homo sapiens) (UniProt P08311); assay: blockers of neutrophil cathepsin G protease – biochemical, pooled compound mixtures, AMC fluorescence, primary screen (AID 581); settings: purified enzyme, AMC-tetrapeptide fluorescence, active compounds read high, screened at 5 µM (by protocol);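 note: 0% = enzyme control without mixture and 100% = blank lacking enzyme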
Sequence (P08311 21-244 limits assumed): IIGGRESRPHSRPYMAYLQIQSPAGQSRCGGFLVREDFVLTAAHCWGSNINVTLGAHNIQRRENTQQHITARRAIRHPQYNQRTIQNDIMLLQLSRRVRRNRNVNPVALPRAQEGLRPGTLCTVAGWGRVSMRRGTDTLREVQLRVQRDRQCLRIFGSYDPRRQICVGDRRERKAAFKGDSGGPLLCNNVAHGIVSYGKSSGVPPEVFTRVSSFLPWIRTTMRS

inhibition, inactive:
COc1cccc(N(C(=O)c2ccn[nH]2)C2(C(=O)Nc3c(C)cccc3C)CCCCC2)c1 8.21%
COc1ccccc1N1CC(O)=C(c2nc3ccccc3s2)C1=N -0.35%
CC(C)=C(NC(=O)c1ccco1)C(=O)NCCc1nc2ccccc2[nH]1 9.21%
COc1ccc(CCN=C2SCC(=O)N2C)cc1OC 11.6%
O=C(CCCC(=O)N(CC(=O)NC1CCCC1)Cc1ccccc1Cl)Nc1ccccn1 7.61%
CCC(=O)N1CCc2cc(S(=O)(=O)NC(C(=O)N3CCc4ccccc4C3)C(C)C)ccc21 (stereo unspecified) 4.46%
O=C(CCCN1C(=O)CSc2ncccc21)N1CCN(c2cccc(C(F)(F)F)c2)CC1 1.22%
O=C(c1cnn2ccccc12)N1CCc2ccccc21 10.9%
CCc1nc2oc3ccccc3c(=O)c2c(=O)n1Cc1ccc(OC)cc1 -20.5%
COc1ccc(S(=O)(=O)NC2(C(F)(F)F)N=C3SCCN3C2=O)cc1 (stereo unspecified) 11.4%
N#Cc1c(/N=C/N2CCCC2)oc(-c2ccccc2)c1-c1ccccc1 9.67%
COc1ccc2nc(NC(=O)c3ccc(Br)s3)sc2c1 10.8%
CSCCC1NC2(C(=O)Nc3ccc(Cl)cc32)[C@@H]2C(=O)N(C3CCCC3)C(=O)[C@H]12 (stereo partly specified) 17.3%
COc1ccc(CC(=O)n2nc(-c3cccnc3)nc2N)cc1 14.7%
COc1ccc(OCCCON2C(=O)c3ccccc3C2=O)cc1 -4.08%
Cc1cc(=O)[nH]c(SCc2cc(Cl)ccc2OC(F)F)n1 8.17%
O=C(CCN1C(=O)C2C3C=CC(C3)C2C1=O)Nc1ccccc1F (stereo unspecified) 6.93%
COc1ccc(C2C(C#N)=C(N)Oc3n[nH]c(C)c32)cc1CN1CCN(c2ccc(F)cc2)CC1 (stereo unspecified) -3.59%
Cc1ccc(-n2c(N)c(C(=O)N3CCOCC3)sc2=S)c(C)c1 11.4%
CC(=O)c1c(C)n(-c2ccc(N(C)C)cc2)c2ccc(OCC(N)=O)cc12 8.67%
O=c1c2ccccc2[nH]c(=S)n1CCN1CCC(=C(c2ccc(F)cc2)c2ccc(F)cc2)CC1 13.1%
CCC1SC2=NCCN2C1(O)c1ccc(Cl)cc1 (stereo unspecified) 1.99%
O=C(c1cc(-c2cccc(O)c2)on1)N1CCc2ccccc2C1 5.56%
COc1ccccc1C(=O)n1nc(-c2ccccc2)nc1N 7.93%
CC1(C)CC(=O)c2cc(OCC(=O)NCC3CCCO3)ccc2O1 (stereo unspecified) 4.79%
CCCCn1nc(C(=O)N2CCc3ccccc32)c2ccccc2c1=O -0.085%
COC(=O)c1ccccc1NC(=O)C1CCN(S(=O)(=O)c2cc(OC)ccc2OC)CC1 2.31%
COCCn1c(SCC(=O)Nc2cc(Cl)ccc2OC)nc2c(c1=O)SC(C)C2 (stereo unspecified) 9.03%
Cc1cc(Br)ccc1NC(=O)C1CCCO1 (stereo unspecified) 9.61%
CN(C)c1ccc(CNC23CN4CN(CN(C4)C2)C3)cc1 -0.235%
O=C(Cn1c(=O)sc2ccccc21)Nc1ccc2c(c1)OCCO2 1.24%
CN(C)/C=C1/Nc2ccccc2C1=O -0.82%
CCCCCN(C(=O)NC(=O)Nc1ccccc1C)S(C)(=O)=O 3.6%
O=C(O)CN1C(=O)CC(Cc2ccccc2)C1=O (stereo unspecified) -0.115%
Cc1cccc(NC(=O)CSc2nnc(CCCCCNC(=O)OC(C)(C)C)o2)c1C 6.06%
NC(=O)c1ccccc1NC(=O)c1ccccc1F 1.67%
COC(=O)Nc1c(C)n(C)n(-c2ccccc2)c1=O 11.2%
O=C(c1ccco1)N1CCN=C1SCc1cccc(Cl)c1 -1.57%
CCOC(=O)CSc1nnc(-c2ccncc2)o1 7.88%
CCOC(=O)CNC(=O)CSc1nnc(-c2cccc(OC)c2)n1CC -5.21%
CCCN1CCN(C(=O)Cn2ncc3ccccc32)CC1 -11.9%
COc1ccc(-c2nc(CS(=O)CC(=O)N3CCc4ccccc4C3)c(C)o2)cc1 (stereo unspecified) 2.91%
Cn1cccc1Cc1nnc(SCC(=O)NCc2ccc3c(c2)OCO3)n1CCc1ccccc1 10.5%
CC(C)(C)n1nnnc1C(c1ccc2ncccc2c1)N1CCSCC1 (stereo unspecified) -7%
CCCOc1ccc(N2CC(C(=O)Nc3ccccn3)CC2=O)cc1 (stereo unspecified) 1.22%
CN1CCN(c2nc3c(c(=O)[nH]c(=O)n3C)n2Cc2cccc3ccccc23)CC1 14.6%
